# According to ChEMBL document CHEMBL3988442, “University of Dundee, Small-Polar-MMV Screening Library” (2021):
# For part of these data: Results with a measured potency or affinity are listed apart.
# How the values were obtained:
# Set-up in all cases: scale not given: direction of the effect not stated beside the values
# [1] = target: Protein translocase subunit SecA (Escherichia coli (strain K12)) (UniProt P10408); assay: Assay to Identify E. coli SecA ATPase Inhibitors; assay type: functional; details: 30 µM
# Chain of Protein translocase subunit SecA (Escherichia coli (strain K12)) (P10408 whole entry): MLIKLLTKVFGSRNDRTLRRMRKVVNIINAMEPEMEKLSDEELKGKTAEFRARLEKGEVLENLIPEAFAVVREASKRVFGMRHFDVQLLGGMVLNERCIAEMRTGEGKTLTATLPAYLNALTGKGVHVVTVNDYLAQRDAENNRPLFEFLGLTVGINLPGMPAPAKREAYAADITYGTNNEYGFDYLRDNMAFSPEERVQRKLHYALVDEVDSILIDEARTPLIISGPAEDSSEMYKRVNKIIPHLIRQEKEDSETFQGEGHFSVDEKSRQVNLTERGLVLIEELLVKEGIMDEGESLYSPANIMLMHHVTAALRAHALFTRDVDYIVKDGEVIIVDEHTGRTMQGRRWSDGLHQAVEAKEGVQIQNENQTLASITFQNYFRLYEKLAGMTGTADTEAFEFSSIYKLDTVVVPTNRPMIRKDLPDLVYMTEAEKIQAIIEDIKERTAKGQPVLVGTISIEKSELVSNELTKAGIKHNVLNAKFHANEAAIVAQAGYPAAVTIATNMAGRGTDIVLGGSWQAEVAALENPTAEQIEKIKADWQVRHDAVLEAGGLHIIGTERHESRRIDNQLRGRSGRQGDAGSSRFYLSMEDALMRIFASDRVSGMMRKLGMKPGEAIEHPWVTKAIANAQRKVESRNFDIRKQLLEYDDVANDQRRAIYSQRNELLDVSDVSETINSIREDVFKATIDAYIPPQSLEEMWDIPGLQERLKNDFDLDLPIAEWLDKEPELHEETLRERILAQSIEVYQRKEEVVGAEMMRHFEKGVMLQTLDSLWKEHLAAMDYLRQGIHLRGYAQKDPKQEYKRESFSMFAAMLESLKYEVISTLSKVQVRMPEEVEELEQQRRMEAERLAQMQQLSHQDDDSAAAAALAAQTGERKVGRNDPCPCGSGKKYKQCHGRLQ
# [2] = target: T1, Ubiquitin-activating enzyme e1, putative (Leishmania donovani (strain BPK282A1)) (UniProt E9BSI1); assay: Leishmania donovani Ubiquitin Activating Enzyme (LdE1); assay type: functional; details: 30 µM
# T1 sequence (whole entry): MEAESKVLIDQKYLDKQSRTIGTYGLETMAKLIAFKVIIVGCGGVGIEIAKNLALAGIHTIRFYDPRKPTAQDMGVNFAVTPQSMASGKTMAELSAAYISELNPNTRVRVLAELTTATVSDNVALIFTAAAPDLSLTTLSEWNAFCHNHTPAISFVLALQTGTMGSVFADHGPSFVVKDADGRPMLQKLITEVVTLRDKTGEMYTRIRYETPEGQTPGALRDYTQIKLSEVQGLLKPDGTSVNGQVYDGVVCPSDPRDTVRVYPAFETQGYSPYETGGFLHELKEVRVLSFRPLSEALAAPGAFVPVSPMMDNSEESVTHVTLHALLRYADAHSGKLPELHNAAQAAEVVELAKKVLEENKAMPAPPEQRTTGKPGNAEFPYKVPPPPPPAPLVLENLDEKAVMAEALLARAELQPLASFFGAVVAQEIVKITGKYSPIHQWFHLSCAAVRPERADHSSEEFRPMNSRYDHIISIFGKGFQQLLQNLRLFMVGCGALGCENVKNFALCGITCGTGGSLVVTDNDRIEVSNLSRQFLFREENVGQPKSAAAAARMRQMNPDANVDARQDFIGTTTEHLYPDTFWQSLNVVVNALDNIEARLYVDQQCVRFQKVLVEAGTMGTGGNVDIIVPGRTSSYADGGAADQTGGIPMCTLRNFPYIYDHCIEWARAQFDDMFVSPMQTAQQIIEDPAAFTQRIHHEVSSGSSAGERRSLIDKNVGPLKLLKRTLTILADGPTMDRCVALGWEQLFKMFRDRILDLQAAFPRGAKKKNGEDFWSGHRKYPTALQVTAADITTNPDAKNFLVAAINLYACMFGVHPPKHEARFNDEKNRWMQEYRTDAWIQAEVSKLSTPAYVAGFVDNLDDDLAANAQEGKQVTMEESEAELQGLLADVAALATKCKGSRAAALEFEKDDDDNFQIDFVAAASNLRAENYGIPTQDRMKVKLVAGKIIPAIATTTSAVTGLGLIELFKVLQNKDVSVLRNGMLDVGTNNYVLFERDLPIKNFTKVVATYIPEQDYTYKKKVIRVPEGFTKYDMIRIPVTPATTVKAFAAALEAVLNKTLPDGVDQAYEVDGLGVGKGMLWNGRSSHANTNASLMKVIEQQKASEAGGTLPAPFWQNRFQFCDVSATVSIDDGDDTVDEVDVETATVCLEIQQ
# [3] = target: AMP-activated protein kinase, AMPK (Homo sapiens) (UniProt P54646+O43741+P54619+Q9UGJ0+Q9Y478+Q13131+Q9UGI9); assay: AMP-dependent Kinase enzyme assay. An in vitro enzyme assay that detects ADP turnover that is directly proportional to AMPK activity. This uses naive AMPK that is activated during the assay with MK-8722; assay type: functional; details: 30 µM
# [4] = target: Sialic acid-binding Ig-like lectin 9 (Homo sapiens) (UniProt Q9Y336); assay: Hs-Siglec9 ALPHAscreen SOP 20170721; details: 10 µM
# Chain of Sialic acid-binding Ig-like lectin 9 (Homo sapiens) (Q9Y336 whole entry): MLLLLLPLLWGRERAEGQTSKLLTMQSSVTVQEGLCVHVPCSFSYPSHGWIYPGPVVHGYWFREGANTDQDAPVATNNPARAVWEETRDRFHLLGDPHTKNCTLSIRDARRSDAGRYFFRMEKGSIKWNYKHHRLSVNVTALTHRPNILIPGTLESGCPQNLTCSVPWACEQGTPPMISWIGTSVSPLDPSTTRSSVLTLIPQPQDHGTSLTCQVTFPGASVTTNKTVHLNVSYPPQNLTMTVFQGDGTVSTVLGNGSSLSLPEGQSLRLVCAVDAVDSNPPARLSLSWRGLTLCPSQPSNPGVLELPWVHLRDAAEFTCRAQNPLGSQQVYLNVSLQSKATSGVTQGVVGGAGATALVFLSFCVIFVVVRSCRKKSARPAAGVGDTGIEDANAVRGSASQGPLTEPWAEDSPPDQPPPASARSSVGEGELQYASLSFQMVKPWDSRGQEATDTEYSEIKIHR
# Trypanosoma cruzi = assay: Trypanosoma cruzi phosphomannomutase and mannose-1-phosphate guanylyltransferase assay; assay type: functional; details: 10 µM
# [5] = target: T2, Arginase-2, mitochondrial (Homo sapiens) (UniProt P78540); assay: in vitro enzyme assay to detect the production of urea directly proportional to the activity of Arginase II; assay type: functional; details: 33.3 µM; further: in the data most compounds retested in dose-response had high values
# T2 sequence (whole entry): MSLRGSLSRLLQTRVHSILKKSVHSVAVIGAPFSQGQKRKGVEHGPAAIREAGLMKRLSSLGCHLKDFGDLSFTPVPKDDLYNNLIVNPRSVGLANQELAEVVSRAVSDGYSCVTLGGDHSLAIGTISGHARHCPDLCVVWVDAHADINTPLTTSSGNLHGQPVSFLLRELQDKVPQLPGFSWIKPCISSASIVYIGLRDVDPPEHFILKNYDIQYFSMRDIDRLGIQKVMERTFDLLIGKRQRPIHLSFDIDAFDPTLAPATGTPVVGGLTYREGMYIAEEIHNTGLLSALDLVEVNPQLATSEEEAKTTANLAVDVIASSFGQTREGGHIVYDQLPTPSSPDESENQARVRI
# [6] = target: T3, Proteasome subunit beta (Trypanosoma cruzi) (UniProt O96673); assay: Trypanosoma cruzi proteasome chymotrypsin-like activity (TcProtChymo) assay.; further: in the data most compounds retested in dose-response had high values; assay type: functional; details: 9.37 µM
# T3 sequence (whole entry): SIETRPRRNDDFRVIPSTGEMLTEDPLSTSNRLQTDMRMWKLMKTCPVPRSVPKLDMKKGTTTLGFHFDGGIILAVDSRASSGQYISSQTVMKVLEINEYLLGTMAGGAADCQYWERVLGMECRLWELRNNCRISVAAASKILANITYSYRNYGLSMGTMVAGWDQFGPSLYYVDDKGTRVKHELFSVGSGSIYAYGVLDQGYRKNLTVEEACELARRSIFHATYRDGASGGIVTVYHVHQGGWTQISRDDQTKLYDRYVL
# Homo sapiens = species: Homo sapiens; assay: To identify inhibition of the IFN signalling (Jak-Stat) pathway via expression of an eGFP reporter gene under the control of an IFN-stimulated response element (ISRE) containing MxA promoter.; assay type: functional; details: 30 µM
# [7] = target: T4, Tyrosyl-tRNA synthetase, putative (Trypanosoma cruzi (strain CL Brener)) (UniProt Q4DSP6); assay: Trypanosoma cruzi tyrosyl tRNA synthetase (TcYRS) _High Tyrosine SOP; assay type: functional; details: 30 µM; further: in the data most compounds retested in dose-response had high values
# T4 sequence (whole entry): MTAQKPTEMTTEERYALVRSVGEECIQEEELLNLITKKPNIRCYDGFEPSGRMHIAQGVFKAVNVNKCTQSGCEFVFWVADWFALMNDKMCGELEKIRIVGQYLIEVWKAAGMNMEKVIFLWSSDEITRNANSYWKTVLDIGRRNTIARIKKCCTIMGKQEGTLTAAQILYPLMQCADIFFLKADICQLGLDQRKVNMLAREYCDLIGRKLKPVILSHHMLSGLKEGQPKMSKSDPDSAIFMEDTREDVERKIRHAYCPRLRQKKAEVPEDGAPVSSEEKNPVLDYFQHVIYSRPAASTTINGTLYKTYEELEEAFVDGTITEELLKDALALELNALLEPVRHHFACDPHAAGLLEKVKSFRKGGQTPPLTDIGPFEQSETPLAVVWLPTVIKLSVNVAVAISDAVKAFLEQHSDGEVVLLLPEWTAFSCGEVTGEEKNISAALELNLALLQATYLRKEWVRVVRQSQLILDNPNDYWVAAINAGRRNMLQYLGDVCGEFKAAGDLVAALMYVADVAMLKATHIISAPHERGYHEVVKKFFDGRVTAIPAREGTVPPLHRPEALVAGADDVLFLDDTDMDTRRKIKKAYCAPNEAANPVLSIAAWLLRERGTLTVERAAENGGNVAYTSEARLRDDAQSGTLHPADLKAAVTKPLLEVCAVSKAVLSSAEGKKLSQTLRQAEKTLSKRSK
# [8] = target: T4, Tyrosyl-tRNA synthetase, putative (Trypanosoma cruzi (strain CL Brener)); assay: Trypanosoma cruzi tyrosyl tRNA synthetase (TcYRS) SOP; assay type: functional; details: 30 µM
# [9] = target: Chromo domain-containing protein 1 (Saccharomyces cerevisiae (strain ATCC 204508 / S288c) (Baker's yeast)) (UniProt P32657); assay: ScCHD-1 Enzyme Inhibition Assay; assay type: functional; details: 30 µM; further: in the data most compounds retested in dose-response had high values
# Chain of Chromo domain-containing protein 1 (Saccharomyces cerevisiae (strain ATCC 204508 / S288c) (Baker's yeast)) (P32657 whole entry, the tested form may be a part): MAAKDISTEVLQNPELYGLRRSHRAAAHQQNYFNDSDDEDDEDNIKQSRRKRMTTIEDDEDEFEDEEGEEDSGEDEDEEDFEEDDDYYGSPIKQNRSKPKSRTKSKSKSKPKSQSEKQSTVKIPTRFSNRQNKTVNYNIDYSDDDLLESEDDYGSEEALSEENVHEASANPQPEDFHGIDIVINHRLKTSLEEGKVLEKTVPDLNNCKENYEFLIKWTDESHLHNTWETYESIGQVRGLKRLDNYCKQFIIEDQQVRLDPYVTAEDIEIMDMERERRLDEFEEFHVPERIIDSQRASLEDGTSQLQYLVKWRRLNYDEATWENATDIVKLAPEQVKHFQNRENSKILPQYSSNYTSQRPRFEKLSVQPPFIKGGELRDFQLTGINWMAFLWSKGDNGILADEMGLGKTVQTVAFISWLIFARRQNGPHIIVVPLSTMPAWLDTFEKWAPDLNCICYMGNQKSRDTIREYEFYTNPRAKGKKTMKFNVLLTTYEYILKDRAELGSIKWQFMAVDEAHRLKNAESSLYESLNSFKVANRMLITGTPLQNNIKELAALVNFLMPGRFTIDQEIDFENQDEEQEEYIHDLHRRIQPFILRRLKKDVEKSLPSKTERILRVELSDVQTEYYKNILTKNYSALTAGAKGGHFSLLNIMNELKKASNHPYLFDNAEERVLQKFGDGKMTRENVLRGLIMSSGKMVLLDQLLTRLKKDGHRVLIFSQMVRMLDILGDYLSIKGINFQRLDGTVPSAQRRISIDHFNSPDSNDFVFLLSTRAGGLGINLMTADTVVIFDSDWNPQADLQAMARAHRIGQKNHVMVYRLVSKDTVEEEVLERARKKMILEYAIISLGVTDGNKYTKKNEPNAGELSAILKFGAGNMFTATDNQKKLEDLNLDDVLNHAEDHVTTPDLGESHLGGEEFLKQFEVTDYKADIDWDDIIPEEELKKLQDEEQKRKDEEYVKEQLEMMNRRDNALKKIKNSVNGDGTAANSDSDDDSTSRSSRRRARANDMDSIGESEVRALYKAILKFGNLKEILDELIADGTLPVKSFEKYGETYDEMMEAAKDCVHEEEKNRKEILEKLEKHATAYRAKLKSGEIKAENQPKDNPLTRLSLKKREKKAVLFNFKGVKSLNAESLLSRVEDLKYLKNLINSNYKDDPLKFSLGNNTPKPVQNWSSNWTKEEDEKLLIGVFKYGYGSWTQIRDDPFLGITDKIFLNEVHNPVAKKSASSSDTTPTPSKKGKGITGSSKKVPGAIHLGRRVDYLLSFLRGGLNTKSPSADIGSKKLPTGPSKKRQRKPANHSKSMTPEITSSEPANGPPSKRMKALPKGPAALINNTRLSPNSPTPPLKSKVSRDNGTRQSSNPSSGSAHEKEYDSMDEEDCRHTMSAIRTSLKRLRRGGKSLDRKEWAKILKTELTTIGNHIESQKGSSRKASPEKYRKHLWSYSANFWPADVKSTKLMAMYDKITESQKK
SMILES,Percent Effect [1] [%],Percent Effect [2] [%],Percent Effect [3] [%],Percent Effect [4] [%],Percent Effect (Trypanosoma cruzi) [%],Percent Effect [5] [%],Percent Effect [6] [%],Percent Effect (Homo sapiens) [%],Percent Effect [7] [%],Percent Effect [8] [%],Percent Effect [9] [%]
Cn1ncc2c(=O)[nH]c(N3CCN(C(=O)c4ccsc4)CC3)nc21,-5.57,2.7,2.37,-0.0131,-6.32,17.2,3.24,25,-1.48,-11.1,1.01
O=C1OCCN1CCc1nc(-c2cc3c4c(c2)CC(=O)N4CCC3)cs1,-8.45,0,4.43,-2.26,-7.87,-0.712,9.97,47.2,0.971,0,-5.4
c1cnn(CC2CN(CCc3ccncc3)CCO2)c1 (stereo not drawn),1.49,13,1.87,-13.5,-2.06,0.632,6.22,32,4.76,21.2,-16.1
CN(CCN1CCOCC1)C(=O)CCCc1ccccc1,-3.72,0,3.21,3.74,4.38,-3.55,13.9,-19,5.32,5.2,0.287
CNS(=O)(=O)c1cccc(CNc2ccc(C(F)(F)F)nn2)c1,-5.02,8.11,-4.31,-0.144,-3.87,30.9,-1.62,19.2,4.43,6.17,-1.87
Cc1ncsc1C(=O)N(C)Cc1ccncc1,-4.37,10.5,3,-5.42,-6.58,-2.68,16,23.6,1.47,-7.32,-6
O=c1nc(SCc2ccncc2)c2c(n1CCO)CCCC2,-0.843,16.4,-2.68,11.4,3.92,19.6,21.8,19.8,3.23,7.5,-7.55
Cc1cccc(C(=O)N2C[C@@H]3CCN(c4cccnc4)C[C@@H]3C2)c1,-6.42,2.67,9.98,-2.65,-1.38,0.233,1.67,16.4,1.06,-3.85,-3.21
CNc1nc(CNC(=O)Nc2ccccc2-c2noc(C)n2)cs1,-1.81,-2.63,-2.79,-0.349,-3.19,-1.92,3.01,17.1,1.47,-4.88,-4.83
CN(Cc1ncc(C(C)(C)C)o1)C1CCCN(c2cccnn2)C1 (stereo not drawn),-2.8,15.2,-7.54,-5.13,3.49,2.66,13.2,2.64,12.3,16.5,-3.04
O=C(CN1CCCCCCC1=O)NCc1ccccn1,-1.09,5.48,-2.69,1.29,2.78,2.4,1.46,0.819,5.21,11.1,-5.16
Cn1cc2c(n1)C(COCC1CC1)CN(Cc1ccccn1)C2 (stereo not drawn),-6.24,-2.7,0.433,-2.97,4.2,-0.319,9.22,9.46,6.49,10.3,4.91
Cc1n[nH]c(C)c1NC(=O)CN1CCc2c(nc(C3CC3)n2C)C1,-1.39,20.8,-6.42,-4.94,-9.36,0,10.6,37.3,3.88,2.44,-7.54
CN(C)C(=O)NC[C@H]1OC[C@@H]2CCN(Cc3ccoc3)C[C@@H]21,2.83,2.67,24.1,-3.37,-5.41,-66.8,8.38,36.1,3.12,10,-4.56
Cn1cccc1CN1CCC2(CCCN(C(=O)c3cnccn3)C2)C1 (stereo not drawn),0.875,7.79,-0.756,-13.7,-10.8,11,14.4,29.7,-2.12,-1.28,-9.31
Cc1nnc(CN2CCC(N(C)Cc3nnc(C4CC4)n3C)C2)o1 (stereo not drawn),-3.08,16.2,-9.74,-7.84,-6.32,-1.2,5.04,20.7,4.43,11.1,-4.72
O=C(Cc1ccc2c(c1)OCCO2)N1CCCC(n2ccnc2)C1 (stereo not drawn),-8.71,5.2,-7.38,-6.56,10.7,-3.58,4.77,2.67,1.91,11.8,-24.2
CCOc1ccc(C2CC(=O)Nc3c2c(=O)nc2sccn32)cc1 (stereo not drawn),-6.79,17.3,-2.62,8.5,1.97,-6.51,9.06,7.35,4.23,7.69,-13.3
